Assay outcomes as filed in PubChem.
CBFb-RUNX1 inh = qHTS Assay for Compounds Blocking the Interaction Between CBF-beta and RUNX1 for the Treatment of Acute Myeloid Leukemia; AlphaScreen CBFb-His/RUNX1-biotin binding, biochemical; 230,000 tested, under 10 active; Runt-related transcription factor 1 (Homo sapiens) + Core-binding factor subunit beta …; Potency, µM (top dose mostly 59.8 µM), most hits filed as inhibitors; AID 1477, 2009
Target sequence (Q01196 whole entry, looked up): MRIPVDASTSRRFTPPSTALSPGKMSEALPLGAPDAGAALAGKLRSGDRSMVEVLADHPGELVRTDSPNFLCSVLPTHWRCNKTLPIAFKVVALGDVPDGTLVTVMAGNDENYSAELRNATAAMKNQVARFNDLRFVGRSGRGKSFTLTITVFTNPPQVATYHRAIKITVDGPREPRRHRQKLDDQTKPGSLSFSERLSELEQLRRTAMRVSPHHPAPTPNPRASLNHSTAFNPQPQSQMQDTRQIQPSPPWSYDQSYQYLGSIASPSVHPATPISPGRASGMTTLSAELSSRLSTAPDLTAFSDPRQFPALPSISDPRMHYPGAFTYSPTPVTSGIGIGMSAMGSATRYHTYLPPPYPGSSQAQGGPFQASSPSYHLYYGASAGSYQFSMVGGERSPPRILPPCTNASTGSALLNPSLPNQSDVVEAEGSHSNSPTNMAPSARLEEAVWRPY
Target sequence (Q13951 whole entry, looked up): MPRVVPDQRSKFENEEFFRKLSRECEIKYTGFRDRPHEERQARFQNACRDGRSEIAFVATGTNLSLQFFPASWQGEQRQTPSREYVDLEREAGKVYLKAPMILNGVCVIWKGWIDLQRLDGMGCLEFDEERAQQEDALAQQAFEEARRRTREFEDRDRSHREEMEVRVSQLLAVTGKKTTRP
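AlphaScreen proximity signal reports loss of binding between His-tagged CBF-beta and biotin-labelled RUNX1, each at 30 nM. Proteins are pre-associated for 20 minutes, compounds added for 15 minutes, then beads for 90 minutes, all at ambient temperature.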
Integrin act MD = qHTS for Activators of Integrin-Mediated Alleviation for Muscular Dystrophy; alpha7betagal myoblasts, beta-gal FDG fluorescence, 48 h; actives 0.064% (n = 350,000); Potency, µM (titrated, usually from 38.3 µM), usual class: activators; further: nearly all actives have a fitted effect of over 60% in size
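Alpha7betagal+/- myoblasts (passage 13) were plated 16-24 hr, then exposed to compounds (1:260 dilution of DMSO stock) for 48 hours at 37C. After MPER lysis, β-galactosidase reporter activity was read as FDG fluorescence (ex 480/em 540) after 30 minutes.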
DRD3 antagonist = qHTS of D3 Dopamine Receptor Antagonist: qHTS. AID 652054, 2013. D(3) dopamine receptor (Homo sapiens), P35462. D3R cells, DiscoveRx beta-arrestin luminescence, antagonist mode; stronger effect = lower value. actives 2.5% (n = 360,000). max response, negative = inhibition, %; in the data active means max response below about -50%; inconclusive means no clear call, values can overlap the other calls
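Cells expressing the human receptor were seeded at 1500 cells/well, incubated overnight at 37 degrees C in 5% CO2, then exposed to library compounds with dopamine controls for 90 minutes at 37 degrees C before luminescent detection.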
MBNL1-CUG inh = qHTS Assay for Inhibitors of MBNL1-poly(CUG) RNA binding. Potency, µM (top dose mostly 57.5 µM), hits mostly inhibitors. AID 2675, 2010. actives 0.036% (n = 280,000). TR-FRET MBNL1-His/biotin-(CUG)12 binding, 665/545 ratio; active means well fitted inhibition curve with a large enough effect in the signal ratio, with a control signal flat, not every such curve was filed as active; inconclusive means small, poorly fitted or top-dose-only effect, or effect the other way, or a change in a side signal; inactive means no such curve, though single readings can be large or run the other way; the % refers to the signal ratio
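Ratiometric TR-FRET (665 over 545 nm, excitation 340 nm) tracks disruption of MBNL1-His/biotin-(CUG)12 complex after 60 min at room temperature, with compounds at 92 nM to 58 uM final.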
DRD3 agonist = qHTS of D3 Dopamine Receptor Agonist: qHTS; D(3) dopamine receptor (Homo sapiens), P35462; D3R DiscoveRx beta-arrestin cells, luminescence, 90 min; max activation, %; actives 0.58% (n = 410,000); AID 652048, 2013; in the data active means max activation above about 30%
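Cells at 1500/well, incubated overnight, then treated with pinned compounds (dopamine as control) for 90 min at 37 degrees C. DiscoveRx reagent added for 30 - 60 minutes at room temperature; luminescence read.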
PTHR1 agonist = qHTS for PTHR1 Agonists: Primary Screen | Potency, µM (highest dose often 115 µM), actives largely listed as activators | HEK293 GP2 PTHR1 cells, GloSensor cAMP luminescence, 1 h | Parathyroid hormone/parathyroid hormone-related peptide receptor (Homo sapiens), Q03431 | AID 743266, 2014 | actives 0.075% (n = 410,000); further: nearly all actives have a fitted effect of over 55% in size
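HEK-293-derived GP2 cells expressing PTHR1 and a GloSensor cAMP reporter, 3,000/well, plated overnight, given luciferin plus IBMX (each 0.5 mM as added) for 1 h at 37 °C, then compound for 1 h at 37 °C. Luminescence was read after 15 min at room temperature.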
Of the large screens only hits and unclear results are named; the others gave an inactive call. Only some compounds are listed: those with a hit (about 2.8% of all), similar ones and a draw of the others. Unless noted, the call rests on the fitted dose curve; in most records, active means well fitted curve in the direction sought with a large enough effect; inconclusive means small, poorly fitted or top-dose-only effect, or another doubt; inactive means no such curve, though single readings can be large; an effect the other way counts as inactive or inconclusive.

CCC(=O)c1ccccc1OCCN1CCN(CC)CC1	none
CC(C)(C)OC(=O)N1CCC(NC(=O)c2nc[nH]c2C(=O)NC2CCN(C(=O)OC(C)(C)C)CC2)CC1	PTHR1 agonist inconclusive (no result: CBFb-RUNX1 inh, MBNL1-CUG inh)
COc1ccc(OCCOCCN2CCc3ccccc3C2)cc1	DRD3 antagonist -50.7
Cc1ccc(S(=O)(=O)N2CCCc3cc(NS(=O)(=O)c4ccc(C)c(C)c4)ccc32)cc1	none (no result: CBFb-RUNX1 inh, Integrin act MD, DRD3 antagonist, MBNL1-CUG inh)
Cc1ccc2scc(N3CCCC(C)C3)c(=O)c2c1 (stereo not drawn)	none (no result: CBFb-RUNX1 inh, Integrin act MD, DRD3 antagonist, MBNL1-CUG inh)
O=C(CSc1nnnn1Cc1ccccc1)c1ccccc1	DRD3 antagonist -58
CC(=O)Nc1nc(N)n(-c2ccccc2)n1	none
CC(=O)OC[C@@H]1O[C@H](CCO/N=C(\C)CCC(=O)OC[C@@H]2O[C@H](C#Cc3ccccc3)C=C[C@@H]2Oc2ccc(C)cc2)C=C[C@@H]1OC(C)=O	none (no result: Integrin act MD, DRD3 antagonist, MBNL1-CUG inh, DRD3 agonist, PTHR1 agonist)
COc1ccc(CN2CCN(Cc3c[nH]c4ccccc34)CC2)cc1	DRD3 antagonist inconclusive (no result: CBFb-RUNX1 inh)
CCN(Cc1ccccc1)C(=O)C1CCN(Cc2ccc(OC)c(OC)c2OC)CC1	DRD3 antagonist -51
COc1cccc(OC)c1C(=O)N1CCN(Cc2c[nH]c3ccccc23)CC1	none (no result: CBFb-RUNX1 inh, MBNL1-CUG inh)
COc1ccc(-c2cc(C(=O)NCCN3CCOCC3)c3ccccc3n2)c(OC)c1	DRD3 antagonist -54.5
CCCCCCCCCCCCCCCC(=O)O[C@@H]1[C@@H](O)[C@@H](O)[C@@H]([C@H](NC(=O)[C@@H]2C[C@@H](CCC)CN2C)[C@H](C)Cl)O[C@@H]1SC	none (no result: CBFb-RUNX1 inh, Integrin act MD, DRD3 antagonist, MBNL1-CUG inh, PTHR1 agonist)
O=C(CN1CCN(c2ccccc2)CC1)c1ccc2cc[nH]c2c1	DRD3 antagonist -63
OC1(c2ccc(Cl)cc2)CCN(Cc2c[nH]c3ccccc23)CC1	DRD3 antagonist -101 (no result: Integrin act MD, MBNL1-CUG inh)
CCCN(CCC)C(=O)Cn1c(=O)n(-c2ccc(OC)cc2OC)c(=O)c2c3c(sc21)CCC3	none (no result: CBFb-RUNX1 inh, Integrin act MD, DRD3 antagonist, MBNL1-CUG inh)
Cc1cccc(/C=N\N=C\c2cccc(C)c2)c1	Integrin act MD inconclusive (no result: CBFb-RUNX1 inh)
COc1ccc(CN2CCNC(=O)C2CC(=O)NCCc2c[nH]c3ccccc23)c(OC)c1 (stereo not drawn)	Integrin act MD 10µM
COc1ccc(OC)c(-n2c(-c3cc(-c4ccc(F)cc4)n[nH]3)n[nH]c2=S)c1	DRD3 antagonist -80.8
COC(=O)c1ccccc1NC(=O)CSc1c2c(nc3ccc(Cl)cc13)CCCC2	none (no result: CBFb-RUNX1 inh, Integrin act MD, DRD3 antagonist, MBNL1-CUG inh)
CCCCCN(C(=O)CN1CCC(Cc2ccccc2)CC1)c1c(N)n(CCCC)c(=O)[nH]c1=O	none
COc1ccc(C(=O)C2CCCN(Cc3c[nH]c4ccccc34)C2)c(OC)c1 (stereo not drawn)	DRD3 antagonist -96
CCN(CC)CCN(C(=O)c1ccc2c(c1)CCCC2)c1nc2ccc(C)cc2s1	DRD3 antagonist -51 (no result: CBFb-RUNX1 inh)
COc1ccc(CN2CCN(Cc3cccc(Oc4ccccc4)c3)CC2)c(OC)c1OC	DRD3 antagonist -70 (no result: CBFb-RUNX1 inh)
COc1ccc(/C=C/C(=O)NC(=S)NNC(=O)Cc2cccs2)cc1	none
O=C(NCCCNC1CCCCC1)c1ccc(/C=N/O)nc1	DRD3 antagonist -60.3
CC(=O)Nc1ccc2c(c1)CN(c1cc(C)ccc1C)CO2	none
COCCNCCOc1ccccc1-c1ccccc1	DRD3 antagonist -82.6
COc1cc(CN2CCN(Cc3ccccc3C(F)(F)F)CC2)cc(OC)c1OC	none (no result: CBFb-RUNX1 inh)
